aSyn 5UTR inh = MLPCN primary screen, SNCA 5' untranslated region; alpha-synuclein 5'UTR reporter, inhibitor activity; inhibition, % (tested at 7.5 µM); 0.82% of 300,000 active; AID 1813, 2009; in the data active = inhibition above about 60%;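 also: H4 neuroglioblastoma cells stably carrying SNCA 5'UTR luciferase fusion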
697 NFkB inh = inhibitors of PMA/ionomycin-induced NF-kB reporter, 697 cells, primary screen, B-cell NF-kB inhibitor project, cell-based, luminescence, uHTS | 697 B-cell NF-kB luciferase reporter, 16 h | inhibition, % at 4 µM | 0.33% of 330,000 active | AID 435022, 2010; in the data active = inhibition above about 35%
CSC inhib = cancer stem cell viability inhibitors, primary screen, luminescence | 1.1% of 300,000 active | inhibition, % at 7.5 µM | cancer stem cell-like cells viability; in the data active = inhibition above about 75%; tested in HMLE shEcad cells
Mdm2 MdmX PPI = inhibitors of human Mdm2-MdmX association, primary screen, cell-based, luminescence, split luciferase, SaOS-2, uHTS; Protein Mdm4 (Homo sapiens) + E3 ubiquitin-protein ligase Mdm2 (Homo sapiens), …; SaOS-2 split-luciferase Mdm2/MdmX complementation; inhibition, % at 8 µM; 3% of 330,000 active; AID 485346, 2010;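 active = inhibition of at least 50% at 8 µM in the primary screen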
Target sequence (O15151 whole entry, looked up): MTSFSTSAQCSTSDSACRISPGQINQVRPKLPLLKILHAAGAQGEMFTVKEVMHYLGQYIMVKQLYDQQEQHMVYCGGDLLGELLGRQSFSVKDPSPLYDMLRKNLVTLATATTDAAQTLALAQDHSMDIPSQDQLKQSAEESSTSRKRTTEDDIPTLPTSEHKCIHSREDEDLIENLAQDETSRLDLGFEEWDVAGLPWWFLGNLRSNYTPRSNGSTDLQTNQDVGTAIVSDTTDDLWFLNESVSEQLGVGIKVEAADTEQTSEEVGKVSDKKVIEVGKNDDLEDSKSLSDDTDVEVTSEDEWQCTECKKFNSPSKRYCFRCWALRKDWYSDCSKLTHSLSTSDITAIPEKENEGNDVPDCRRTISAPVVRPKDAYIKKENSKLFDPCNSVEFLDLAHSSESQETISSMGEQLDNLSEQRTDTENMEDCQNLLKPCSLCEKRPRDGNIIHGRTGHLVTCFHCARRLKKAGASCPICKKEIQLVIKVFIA
Target sequence (Q00987 whole entry, looked up): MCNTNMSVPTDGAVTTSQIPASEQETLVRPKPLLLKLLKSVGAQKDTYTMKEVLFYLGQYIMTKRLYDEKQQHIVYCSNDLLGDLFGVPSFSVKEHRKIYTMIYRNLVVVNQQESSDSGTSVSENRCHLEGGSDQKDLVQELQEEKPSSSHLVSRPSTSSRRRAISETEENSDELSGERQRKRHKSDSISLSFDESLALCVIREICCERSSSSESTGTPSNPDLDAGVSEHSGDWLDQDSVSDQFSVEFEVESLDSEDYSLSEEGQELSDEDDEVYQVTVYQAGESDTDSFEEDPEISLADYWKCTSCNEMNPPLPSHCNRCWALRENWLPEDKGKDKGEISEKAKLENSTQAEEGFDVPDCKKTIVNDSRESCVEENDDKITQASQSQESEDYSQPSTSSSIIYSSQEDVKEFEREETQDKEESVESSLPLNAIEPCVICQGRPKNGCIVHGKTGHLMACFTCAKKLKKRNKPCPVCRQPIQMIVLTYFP
Jurkat NFkB inh = inhibitors of induced NF-kB luciferase reporter, primary screen, TCR NF-kB activation inhibitor project, cell-based, luminescence, uHTS; Jurkat, PMA/ionomycin-induced NF-kB luciferase reporter; 0.53% of 330,000 active; inhibition, % at 4 µM; in the data active = inhibition above about 50%
Gli-Sufu antag = Gli-Sufu pathway antagonists, primary screen, luciferase luminescence, Sufu-KO-LIGHT cells, uHTS; Sufu-KO-LIGHT fibroblasts, Gli luciferase reporter luminescence; inhibition, % at 5 µM; 0.74% of 340,000 active; AID 588413, 2011;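 active = inhibition above about 55%, limit read from the data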
Jurkat NFkB conf = PMA/ionomycin-induced NF-kB reporter inhibitors, Jurkat retest, confirmation, T-cell NF-kB inhibitor project, cell-based, luminescence, single concentration. inhibition, % at 4 µM. 27% of 2,700 active. shares compounds with Jurkat NFkB inh. AID 435020, 2010. Jurkat NF-kB luciferase, 16 h;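 active = inhibition reaching about 45% at 4 µM in either replicate, limit read from the data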
Of the large screens only hits and unclear results are named; the others gave an inactive call (follow-up assays come after a bar, where shown). Most compounds without a hit are left out; they make up all but 4.5% or so of the library.

COc1ccc(-c2nnc(SCc3ccccc3F)o2)cc1	none | Jurkat NFkB conf inactive
CCOc1ccc(S(=O)(=O)N2c3ccccc3CC2C)cc1 (stereo not drawn)	aSyn 5UTR inh 92.6, Jurkat NFkB inh 70.9 | Jurkat NFkB conf 50.7
O=C(O)c1ccc(-c2ccc(-c3ccccc3)cc2)s1	aSyn 5UTR inh 63.9, Jurkat NFkB inh 61.3 (no result: Gli-Sufu antag) | Jurkat NFkB conf inactive
COc1nc(N2CCCC2)nc(-n2nnc(C(C)=O)c2C)n1	none
COC(=O)c1cc(=O)n(Cc2cccs2)c(=Nc2ccccc2)s1	CSC inhib inconclusive
CC(CC(=O)Nc1ccccc1)NCCCN1CCCC1=O (stereo not drawn)	none
COc1ccc(-c2[nH]ncc2CNCCc2ncccc2C)cc1F	none
O=C(O)C1CC(=O)N(CCc2ccccc2)C1 (stereo not drawn)	none
CCC(NC(=O)COc1cc2c(c3oc(=O)c(C)c(C)c13)CCC(C)(C)O2)C(=O)O (stereo not drawn)	none
O=C(CN1C(=O)NC2(CCOc3ccccc32)C1=O)NCCc1ccccc1 (stereo not drawn)	Jurkat NFkB inh 63.7 (no result: aSyn 5UTR inh) | Jurkat NFkB conf inactive
CCOC(=O)CSc1nc2cc(C(=O)NCc3ccco3)ccc2c(=O)n1C1CCCCC1	none
COc1ccc(C(=O)NNC(=S)Nc2ccccc2)cc1	none | Jurkat NFkB conf inactive
Cc1cc(C)n(-c2nc(NC(C)C)nc(NC(C)C)n2)n1	none
O=C(Nc1ccccc1)c1cc2ccc3ccccc3c2s1	none | Jurkat NFkB conf inactive
CNC(=S)Nc1ccc(-c2nc3ccc(C)cc3s2)cc1	none
Cc1c(C)n(CCN(C)C)c2ncnc(NCc3ccccc3)c12	none
COc1ccc(N(CC(=O)NCCC2=CCCCC2)S(=O)(=O)c2c(C)[nH]c(=O)[nH]c2=O)cc1	none
Cc1ccccc1-c1nnc(SCc2ccccc2F)o1	none | Jurkat NFkB conf inactive
O=C(c1ccc2c(=O)n(Cc3ccccc3Cl)c(=S)[nH]c2c1)N1CCOCC1	none
COc1ccc(CCn2c(Br)nc3c2c(=O)[nH]c(=O)n3C)cc1	Jurkat NFkB inh 56.6 | Jurkat NFkB conf inactive
COC(=O)c1nn(-c2ccccc2)c(Sc2ccc(Cl)cc2)c1/C=N/O	none
Cc1ccc(NC(=O)C2CCN(C(=O)c3ccc(F)cc3)CC2)nc1	none
COc1nc(C)ccc1-c1noc(-c2ccco2)n1	none | Jurkat NFkB conf inactive
Nc1ccn(C2OC(COP(=O)(O)O)C(O)C2O)c(=O)n1 (stereo not drawn)	none (no result: aSyn 5UTR inh, 697 NFkB inh, CSC inhib, Mdm2 MdmX PPI, Jurkat NFkB inh)
O=C(O)c1ccc(N=Nc2c(O)ccc3ncccc23)cc1	none
O=C(NC(=S)Nc1ccc2c(c1)OCCO2)c1ccccc1	none | Jurkat NFkB conf inactive
COc1ccc(C(=O)Nc2nc3ccccc3[nH]2)cc1OC	none
CCc1ccccc1NC(=O)Cn1nnc(C(=O)NCc2cccs2)c1N	Jurkat NFkB inh 51.1 | Jurkat NFkB conf inactive
CCCNC(=O)c1ccc(-c2nc3ccccc3s2)s1	aSyn 5UTR inh 79.2 | Jurkat NFkB conf inactive
C/C(=N\NC(=O)c1ccc(OC2OCCOC2Oc2ccc(C(=O)N/N=C(\C)c3ccncc3)cc2)cc1)c1ccncc1 (stereo not drawn)	Jurkat NFkB inh 52 | Jurkat NFkB conf inactive
Brc1ccc(-c2nc3ccccc3s2)s1	none | Jurkat NFkB conf inactive
CCOC(=O)c1sc2nc(-c3cccnc3)ccc2c1N	none | Jurkat NFkB conf inactive
Cc1ccc(N(C(C)C(=O)O)S(=O)(=O)c2c(C)n[nH]c2C)cc1 (stereo not drawn)	none
N#CC1=C2SC=C(c3ccc(Br)cc3)N2CCCC1=O	CSC inhib 86.2 | Jurkat NFkB conf inactive
CC(=O)Nc1ccc(-c2cc3ccccc3o2)cc1	none | Jurkat NFkB conf inactive
Cc1c(C(=O)NC2CCCC2)oc2ccccc12	none (no result: aSyn 5UTR inh)
CCC(Sc1nc(-c2ccccc2)c(-c2ccccc2)[nH]1)C(=O)O (stereo not drawn)	none
CNC(=O)CN(c1ccc(C23CC4CC(CC(C4)C2)C3)cc1)S(C)(=O)=O	none
N#C/C(=N\Nc1ccc(Cl)cc1)C(=N)N1CCCCCC1	none | Jurkat NFkB conf inactive
Cc1c(NC(=O)c2cc(CC(C)C)on2)c(=O)n(-c2ccccc2)n1C	none
O=c1[nH]c(-c2ccccn2)cc2ccccc12	Jurkat NFkB inh 61.7 | Jurkat NFkB conf inactive
CCCN(C(=O)C1=COCCO1)c1c(N)n(Cc2ccccc2)c(=O)[nH]c1=O	none
Cc1cc(-n2c(C)cc(C(=O)CSc3ncnc4ccccc34)c2C)no1	Jurkat NFkB inh 55.5, Gli-Sufu antag 72.8 | Jurkat NFkB conf inactive
Cc1ccccc1OCC(=O)NNC(=O)Cn1[nH]c(=O)c2ccccc2c1=O	none (no result: aSyn 5UTR inh)
N=c1c(C(=O)NCCc2ccccc2)cc2c(=O)n3ccccc3nc2n1CCCN1CCOCC1	Jurkat NFkB inh 52.9 | Jurkat NFkB conf inactive
O=C(COC(=O)c1cccc(C(=O)OCC(=O)NCc2ccc(F)cc2)n1)NCc1ccc(F)cc1	none
Cc1ccc(O)c(NC(=O)c2cc(-c3ccccc3)on2)c1	Jurkat NFkB inh 86 | Jurkat NFkB conf inactive
O=C(N/N=C/C(Cl)=C\c1ccccc1)c1cccs1	none | Jurkat NFkB conf inactive
CCn1nc(C)cc1-c1nnc(SCC(=O)Nc2ccccc2)n1CCCOC	none
Cc1ccc(OCCCN(C)C)c(Br)c1	none
Cc1ccc(S(=O)(=O)N2CCCCC2CCNC(=O)C(=O)NCc2cccnc2)cc1 (stereo not drawn)	Jurkat NFkB inh 62.4 | Jurkat NFkB conf inactive
COc1cccc(N(C(=O)Cn2nnc(-c3ccc(F)cc3)n2)C(C(=O)NCC2CCCO2)c2ccc(Cl)cc2)c1 (stereo not drawn)	none (no result: CSC inhib)
Cc1ccc(S(=O)(=O)/N=C2\C=C(Nc3cccc(C(=O)O)c3)C(=O)c3ccccc32)c(C)c1	none
O=C(NCc1cccnc1)c1ccc(COc2ccccc2Br)o1	Jurkat NFkB inh 72 | Jurkat NFkB conf inactive
CCOc1ccc(CN(C)C(=O)[C@H](Cc2ccccc2)NC(=O)OCc2ccccc2)cc1OC	none (no result: CSC inhib)
N#C/C(=N\Nc1ccccc1[N+](=O)[O-])C(=N)N1CCCCC1	none | Jurkat NFkB conf inactive
N/C(=N\OC(=O)c1ccccc1Cl)c1cccc([N+](=O)[O-])c1	none | Jurkat NFkB conf inactive
O=C1[C@H]2[C@H](C=CC[C@H]2C(=O)N2CCOCC2)CCN1Cc1ccccc1	none
COc1ccc(-n2nnnc2SCC(=O)Nc2ccc(OC)cc2OC)cc1	none
Nc1nc(NCC2CCCO2)nc(Nc2ccc(F)cc2)c1[N+](=O)[O-] (stereo not drawn)	none
COc1ccc(NC(=S)NNC(=O)c2ccccc2OC(F)F)cc1	Jurkat NFkB inh 52.9 (no result: CSC inhib) | Jurkat NFkB conf inactive
CCCCCc1ccc(-c2cn(CCc3c[nH]c4ccccc34)nn2)cc1	Jurkat NFkB inh 56 | Jurkat NFkB conf inactive

Screens as filed in PubChem.
